# Compounds with a hit are over-represented: about 2% of the library has one in this group of screens.
# Y pestis TopoI: Yersinia pestis topoisomerase I inhibitors, primary screen, biochemical, cleavage product accumulation, plate reader, single point; activity, % at 10 µM; Y. pestis Topo-I cleavage product accumulation; 360,000 tested, 0.064% active; in the data active means activity above about 50%, passing the limit was not always enough; inconclusive means no clear call, values can overlap the other calls
# BJeLR lethal: MLPCN primary cell-based screen for lethality selective to Ras in HRASV12 cells; BJeLR (HRASV12) viability, CellTiter-Glo ATP luminescence, 48 h; inhibition, % (concentration not given with the values); 300,000 tested, 0.17% active; AID 1554, 2009; in the data active means inhibition above about 50%; inconclusive means no clear call, values can overlap the other calls
# PrP 5UTR inh: inhibition of PrP 5' UTR reporter expression; AID 488862, 2010; inhibition, % (concentration not given with the values); cell-based PrP 5' UTR mRNA reporter, plate reader; 340,000 tested, 0.35% active; in the data active means inhibition above about 52%; further: 0 = median of the neutral control wells
# PfHsp40 yeast: rescue of yeast from PfHsp40 toxicity, primary screen, S. cerevisiae, ATP luminescence; 340,000 tested, 0.68% active; growth rescue, % at 12.5 µM; AID 504582, 2011; S. cerevisiae expressing PfHsp40, growth rescue; in the data active means growth rescue above about 28%, passing the limit was not always enough; inconclusive means no clear call, values can overlap the other calls;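 further: yeast W303a lacking pdr1 and pdr3 grown in galactose medium; growth measured after three days at 30 °C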
# PrPC TRFRET: inhibitors of human cell surface prion protein PrPC, primary screen, cell-based, TR-FRET. Major prion protein (Homo sapiens), P04156. TR-FRET read-out. inhibition, % at 13.8 µM. 370,000 tested, 0.43% active; in the data active means inhibition above about 24%; further: 0% = median of the test wells and 100% = reference compound wells
# CCHFV vOTU inh: CCHFV vOTU protease inhibitors, primary screen, biochemical, Pep-AMC substrate, fluorescence; Crimean-Congo hemorrhagic fever virus L polyprotein viral ovarian tumor (vOTU) protease …; 370,000 tested, 0.55% active; AID 651958, 2012; inhibition, % at 11.5 µM; in the data active means inhibition above about 30%; further: 0% = vehicle wells with enzyme and 100% = no enzyme wells
# PrPC confirm: confirmation of inhibitors of cell surface human prion protein, confirmation, cell-based, TR-FRET; 1,500 tested, 65% active; shares compounds with PrPC TRFRET; inhibition, % at 13.8 µM; cell surface PrPC level; in the data active means inhibition above about 25%
# LD9 tox: cytotoxicity in LD9 cells, cytotoxicity control for cell surface PrPc inhibitor project, cell-based, luminescence, high throughput; shares compounds with PrPC TRFRET; luminescence viability; inhibition, % at 13.8 µM; 1,500 tested, 29% active; AID 743201, 2013; in the data active means inhibition above about 9.5%
# * hit, by the source's call; ? = inconclusive; . = no result shown.
SMILES,Y pestis TopoI,BJeLR lethal,PrP 5UTR inh,PfHsp40 yeast,PrPC TRFRET,CCHFV vOTU inh,PrPC confirm,LD9 tox
O=C(Nc1ccn(Cc2ccccc2F)n1)c1ccc(COc2ccccc2Cl)cc1,12.5,2.3,20.5,0.4,41.6*,13.4,30.9*,0.6
Nc1nc(-c2cccs2)c(-c2cccs2)s1,-5.5,-1.2,-9.1,-1.1,24.8*,3.5,19.8,-0.8
C=C1C(=O)OC2CC(C)C3C=CC(=O)C3(C)C(O)C12 (stereo not given),-7.7,.,25.9,0.3,.,.,.,.
O=C(OC12CCCN(C1)/C(=C/c1cccnc1)C2)c1cccc(F)c1 (stereo not given),.,.,.,.,-0.1,0.1,.,.
COC(=O)[C@]12C[C@H](CC(=O)NCCCN3CCCC3=O)C(=O)N(Cc3ccccc3)C1=C[C@H](COCc1ccccc1)O[C@@H]2C,.,.,.,.,8.5,-6.9,.,.
O=C(COc1ccc(Br)cc1)Nc1ccccc1N1CCCC1,8.0,-4.7,-20.3,1.1,1.9,1.1,.,.
CCC(CO)Nc1cccc2c1S(=O)(=O)N(Cc1cn(Cc3ccc(Cl)cc3)nn1)Cc1ccccc1O2 (stereo not given),.,.,.,.,-3.8,-1.5,.,.
Cc1cccc(NC(=O)CSc2ncnc3sc(C)c(C)c23)n1,30.8,-4.3,-3.8,0.9,26.6*,1.4,42.0*,-2.8
CC(=O)C1=C(C)N(Cc2ccc(F)cc2)C(=S)NC1c1ccc(Br)cc1 (stereo not given),.,.,.,.,10.9,1.5,.,.
NS(=O)(=O)c1ccc(CCNC(=O)c2cc(-c3ccccn3)nc3ccc(Br)cc23)cc1,8.2,-3.3,-36.4,.,29.0*,13.4,47.6*,21.1*
O=C(CCn1nnc(-c2cccs2)n1)N1CCCCC1,.,.,.,.,6.1,15.3,.,.
O=C(Cc1ccc(-n2c(=O)c3ccccc3n(Cc3ccccc3F)c2=O)cc1)NCC1CCCO1 (stereo not given),15.7,-1.1,-22.6,-1.5,67.4*,13.8,3.8,-3.6
O=C1c2ccccc2-c2cccnc21,4.1,-1.7,-32.1,-0.5,1.8,2.0,.,.
CC(=O)Oc1ccc(C(=O)Nc2cccc(C(=O)c3ccc(C)c(C)c3)c2)cc1,-0.6,-8.3,-0.1,0.8,34.5*,15.1,14.2,5.8
CN(CC(=O)Nc1cccc(S(=O)(=O)N2CCOCC2)c1)CC(=O)Nc1ccc(Cl)c(C(F)(F)F)c1,2.7,1.3,-34.2,0.1,24.6*,8.2,22.2,3.0
C#CCOc1cc(C2C3=C(COC3=O)Nc3cc4c(cc32)OCO4)ccc1OC (stereo not given),6.6,.,28.5,-1.6,10.7,3.6,.,.
Cc1ccc(S(=O)(=O)N2CC[C@@]3(Cc4ccccc4)Cc4ccccc4C[C@@H]23)cc1,.,.,.,.,2.7,.,.,.
O=C(O)CC(NC(=O)c1sc2ccccc2c1Cl)c1ccc(OC2CCCC2)cc1 (stereo not given),7.8,-10.1,-24.0,-0.9,31.2*,19.1,28.5*,-5.2
COc1ccc(-c2c(Cc3ccccc3)nc(NC(=O)c3ccccc3)n2C)cc1,.,.,.,.,2.4,-0.2,.,.
COc1cccc(N2CCN(c3ncnc4c3[nH]c3ccccc34)CC2C)c1 (stereo not given),.,10.1,.,.,54.6*,9.9,75.5*,90.0*
Cc1cc(C)c(NC(=O)COC(=O)c2cccc3c2C(=O)c2ccccc2C3=O)c(C)c1,1.7,-5.8,-2.1,1.3,-13.1,4.1,.,.
CC1(Cc2ccc(Cl)cc2)C(=O)Nc2ccc(S(=O)(=O)NC3CCCCC3)cc21 (stereo not given),3.4,.,.,.,11.2,17.9,.,.
CCOc1ccc(N(C)S(=O)(=O)c2ccc(C)c(C(=O)N3CCN(Cc4ccc5c(c4)OCO5)CC3)c2)cc1,20.8,.,-21.5,0.1,24.8*,6.4,18.6,-1.5
COc1ccccc1N1CCN(N=Cc2ccccc2Br)CC1,.,.,.,.,2.1,10.5,.,.
CNc1nc(N)c([N+](=O)[O-])c(Nc2cccc(OC)c2)n1,.,.,.,.,-3.7,.,.,.
SMILES,Y pestis TopoI,BJeLR lethal,PrP 5UTR inh,PfHsp40 yeast,PrPC TRFRET,CCHFV vOTU inh,PrPC confirm,LD9 tox
CCOC(=O)c1c(/N=C/N(C)C)sc(/C=N/Nc2ccccc2)c1-c1ccccc1,-5.6,5.5,-23.7,-0.1,53.7*,-0.4,39.8*,0.1
N#CCC(N)=C(C#N)C#N,7.8,-2.3,-21.0,0.8,61.3*,10.8,18.2,-3.1
COc1ccc(N2C[C@@]3(O)CC[C@@H](O)[C@@H](OC)[C@@H]3[C@@]2(C)[C@H](O)CC=C(C)C)cc1,.,.,.,.,9.6,5.5,.,.
O=C(CN1C(=O)/C(=C\c2ccccc2Cl)Oc2ccccc21)NCc1cccnc1,6.1,-11.8,-13.3,1.1,-3.5,-23.1,.,.
CC1C(=O)OC(c2ccc(Cl)cc2)C(C)(C)C1=O (stereo not given),-1.5,-2.4,-3.9,-0.4,4.4,-9.4,.,.
Cc1csc(NC(=O)CSc2nc(C(C)C)nc3ccccc23)n1,-4.5,5.9,-17.6,6.1,83.9*,6.7,105.1*,-4.7
COc1ccc([C@H]2OC(=O)C[C@H]2C(=O)N2CCN(c3ccccc3C(F)(F)F)CC2)cc1OC,.,.,.,.,1.4,-4.3,.,.
COCCN1C(=O)CSCC1(C)C(=O)Nc1c(C)cccc1C (stereo not given),.,.,.,.,-3.2,1.2,.,.
COc1ccc(C2C(C(=O)Nc3cc(Cl)ccc3F)CCC(=O)N2c2ccc(OC)cc2)cc1 (stereo not given),.,.,.,.,6.4,1.5,.,.
CC(=O)c1ccc(NC(=O)Nc2ccc(Cl)cc2)cc1,5.4,6.8,-130.9,1.1,28.3*,17.1,24.0,1.0
CC1CCN(c2ccc3nnc(CCC(=O)N4CCN(c5ccc(F)cc5)CC4)n3n2)CC1,19.4,2.8,-18.8,0.1,40.2*,14.4,-5.7,-2.8
c1ccc(Nc2nc(NCc3ccco3)c3ccccc3n2)cc1,-12.0,2.7,-14.1,7.8,27.8*,-7.4,35.2*,15.4*
Cc1ccc(C(=O)Nc2cc(S(=O)(=O)N3CCOCC3)ccc2N2CCCC2)cc1,14.4,.,-27.5,-0.7,46.0*,-3.8,49.6*,-8.2
COc1cccc2sc3cc(NCc4ccc5c(c4)OCO5)ccc3c(=O)c12,15.4,.,-19.9,3.3,94.5*,-35.8,139.3*,-3.3
Cc1ccc(/C=N/Nc2ccc(C(=O)O)cc2)o1,-0.8,0.2,-75.4,1.0,2.8,11.0,.,.
NC(=O)C1CCN(C(=O)c2cc(-c3ccccc3Cl)nc3ccccc23)CC1,-0.1,.,-18.7,-0.7,42.5*,2.5,43.2*,-4.6
O=C(Nc1ccc(Br)cn1)c1ccc(Br)s1,-5.9,7.1,-82.1,0.6,28.3*,-2.8,43.9*,-3.4
CCOC(=O)C(CC)Sc1nnc2c3cc(C)ccc3n(C)c2n1 (stereo not given),27.1,-3.6,-13.8,2.5,30.1*,2.2,34.5*,-4.9
c1ccc2c(c1)nc(N1CCOCC1)c1nncn12,0.6,-2.1,-2.7,-0.4,103.7*,14.1,2.4,-2.6
O=C(O)CSc1ncnc2scc(-c3ccccc3)c12,0.4,6.6,-27.9,-0.2,48.1*,-13.0,71.7*,-8.0
CCOC(=O)[C@]12CCCC=C1N(Cc1ccc(OC)cc1)C(=O)[C@@H]2CC(=O)NCCCCc1ccccc1,.,.,.,.,6.4,15.0,.,.

# Screening data (PubChem BioAssay)
